# Test results taken from PubChem BioAssay (Tox21).
# “And” between values parts separate entries of the source, which are not always exact repeats. Identical values can stand only once. Inconclusive results are not listed. Entries that show only a call come without a potency. The source holds several records for some structures; these can differ, active in one and inactive in another. The source made the active and inactive calls. Calls come from the whole dose curve; as a rule, active = well fitted curve in the direction sought with a large enough effect in the repeat runs; inconclusive = weak or mixed curves; inactive = no such curve, though single readings can be large; an effect the other way counts as inactive or inconclusive.
# Legend:
# [1] = qHTS RealTime-Glo MT Cell Viability Assay in HepG2 cells - 8 hour (AID 1224873); note: nearly all actives have a fitted effect of over 55% in size; note: potency is the fitted concentration of half-maximal effect
# Method in brief: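 HepG2 cells mixed with RealTime-Glo MT reagents (NanoLuc plus cell-permeant prosubstrate) were seeded at 600 cells/well, incubated 5 h at 37 C/5% CO2, then pinned with compounds in DMSO; nonlytic luminescence tracked viability during 40 h treatment.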
# [2] = A CellTox Green Cytotoxicity Assay to monitor cytotoxicity in HEK293 cells - 24 hour (AID 1224875); note: nearly all actives have a fitted effect of over 45% in size; note: potency is the fitted concentration of half-maximal effect; for activity change: series mostly up to about 77 µM
# Method in brief: (§1)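 Real-time, in one plate: 600 HEK293 cells/well with dead-cell DNA dye, pinned compound after 5 h, 37 C incubation over 40 h; viable cells give no appreciable fluorescence.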
# [3] = A CellTox Green Cytotoxicity Assay to monitor cytotoxicity in HepG2 cells - 16 hour (AID 1224876); note: nearly all actives have a fitted effect of over 45% in size; note: potency is the fitted concentration of half-maximal effect
# Method in brief: (§2)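 Cytotoxicity was tracked as dead-cell DNA fluorescence in HepG2 cells treated with test compounds at 37 C; each time-point value comes from one kinetic series spanning 0, 8, 16, 24, 32 and 40 h.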
# [4] = qHTS RealTime-Glo MT Cell Viability Assay in HepG2 cells - 32 hour (AID 1224877); note: nearly all actives have a fitted effect of over 55% in size; note: potency is the fitted concentration of half-maximal effect
# Method in brief: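 Luminescence read-out: viable HepG2 cells reduce a prosubstrate to a NanoLuc substrate, giving a signal proportional to live cell number. Reads taken at 0, 8, 16, 24, 32 and 40 h of compound exposure at 37 C.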
# [5] = A CellTox Green Cytotoxicity Assay to monitor cytotoxicity in HepG2 cells - 24 hour (AID 1224878); note: nearly all actives have a fitted effect of over 45% in size; note: potency is the fitted concentration of half-maximal effect
# Method in brief: as §2
# [6] = A CellTox Green Cytotoxicity Assay to monitor cytotoxicity in HepG2 cells - 40 hour (AID 1224879); note: nearly all actives have a fitted effect of over 40% in size; note: potency is the fitted concentration of half-maximal effect
# Method in brief: as §2
# [7] = qHTS RealTime-Glo MT Cell Viability Assay in HEK293 cells - 0 hour (AID 1224880); note: top concentration of the series differs between compounds; nearly all actives have a fitted effect of over 45% in size
# Method in brief: (§3)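 Kinetic, non-lysing viability readout. Seed HEK293 (600/well) with reagent, incubate 5 h at 37 C/5% CO2, pin 23 nL compound in DMSO, incubate at 37 C, read luminescence at 0, 8, 16, 24, 32, 40 h.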
# [8] = A CellTox Green Cytotoxicity Assay to monitor cytotoxicity in HEK293 cells - 32 hour (AID 1224881); note: nearly all actives have a fitted effect of over 40% in size; note: potency is the fitted concentration of half-maximal effect
# Method in brief: as §1
# [9] = qHTS RealTime-Glo MT Cell Viability Assay in HEK293 cells - 40 hour (AID 1224874); conditions: RealTime-Glo luminescence; max response: stronger effect = lower value; note: nearly all actives have a fitted effect of over 50% in size; note: potency is the fitted concentration of half-maximal effect
# Method in brief: as §3
Compound,Potency [1],Potency [2],Potency [3],Potency [4],Potency [5],Potency [6],Potency [7],Potency [8],Potency [9],max response [9],"activity change, negative = cytotoxicity [7]"
CC1(C)C(/C=C(\Cl)C(F)(F)F)C1C(=O)OC(C#N)c1cccc(Oc2ccccc2)c1 (configuration not stated),inactive,inactive,inactive,inactive,inactive,inactive,inactive,inactive,–,–,–
Oc1ccc(C2(c3ccc(O)cc3)CCCCC2)cc1,inactive,–,inactive,inactive,inactive,–,inactive,–,46.4 µM (active),–,–
Oc1ccc(C(c2ccc(O)cc2)(C(F)(F)F)C(F)(F)F)cc1,inactive,–,54.9 µM (active),inactive,54.7 µM (active) and 24.5 µM (active),54.7 µM (active) and 54.9 µM (active),inactive,43.4 µM (active) and inactive,38.7 µM (active),–,–
O=C(CBr)c1ccc(O)cc1,inactive,inactive,–,inactive,–,–,inactive,inactive,–,22.3% (inactive),–
Oc1c(Cl)c(Cl)cc(Cl)c1Cl,inactive,–,inactive,inactive,inactive,inactive,inactive,–,47.6 µM (active),–,–
O=[N+]([O-])O.O=[N+]([O-])O.[Cd],inactive,–,inactive,–,49 µM (active),43.6 µM (active),inactive,38.9 µM (active),24.5 µM (active),–,–
COc1cc(C=O)cc2c1[C@H](COC(N)=O)[C@]1(OC(C)=O)ON2C[C@H]2[C@@H]1N2C(C)=O,inactive,inactive,inactive,–,0.11 µM (active),0.0776 µM (active),–,inactive,0.0309 µM (active),–,–
CCOP(=S)(OCC)SCS(=O)(=O)CC,inactive,inactive,inactive,inactive,inactive,inactive,–,inactive,–,–,–
CC1(c2ccc(Oc3ccccc3)cc2)OC(=O)N(Nc2ccccc2)C1=O (configuration not stated),49.3 µM (active),–,–,–,–,55.3 µM (active),inactive,–,49.3 µM (active),–,–
Oc1c(Br)c(Br)c(Br)c(Br)c1Br,inactive,inactive,inactive,inactive,inactive,inactive,inactive,inactive,–,–,–
C=CC(=O)OCC(COC(=O)C=C)(COC(=O)C=C)COC(=O)C=C,3.09 µM (active),–,inactive,5.49 µM (active),–,21.9 µM (active),–,27.5 µM (active),3.89 µM (active),–,–
OC(c1ccc(Cl)cc1)(c1ccc(Cl)cc1)C(Cl)(Cl)Cl,inactive,inactive,inactive,inactive,inactive,inactive,inactive,–,–,–,–
CC(=O)[O-].CC(=O)[O-].[Hg+2],2.45 µM (active),21.9 µM (active),2.75 µM (active),2.19 µM (active),–,1.55 µM (active),–,7.76 µM (active),1.55 µM (active),–,–
[Cl][Sn]([c]1ccccc1)([c]1ccccc1)[c]1ccccc1,7.37 µM (active),1.85 µM (active),3.29 µM (active),2.61 µM (active),–,2.61 µM (active),–,1.65 µM (active),0.233 µM (active),–,1.26% [at 15.8 µM] (inactive)
COP(=O)(OC)SCn1c(=O)oc2cc(Cl)cnc21,inactive,inactive,inactive,inactive,inactive,49 µM (active),inactive,inactive,–,–,–
CCCCOCN(C(=O)CCl)c1c(CC)cccc1CC,inactive,inactive,inactive,–,–,–,inactive,inactive,–,-10.8% (inactive),–
CC(=O)O[C@H]1CC[C@@]2(C)C(=CC[C@@H]3[C@@H]2CC[C@]2(C)C(=O)CC[C@@H]32)C1,inactive,–,inactive,inactive,inactive,inactive,–,–,54.9 µM (active),–,–
CC(C)(C)C(O)C(Oc1ccc(-c2ccccc2)cc1)n1cncn1 (configuration not stated),inactive,inactive,inactive,inactive,–,–,inactive,inactive,21.9 µM (active),–,–
CC(=O)[O-].CC(=O)[O-].O.O.[Cd+2],inactive,–,–,–,48.3 µM (active),27.2 µM (active),inactive,–,15.3 µM (active),–,–
C[CH2][Hg][N]1C(=O)C2C(C1=O)C1(Cl)C(Cl)=C(Cl)C2(Cl)C1(Cl)Cl (configuration not stated),7.37 µM (active),4.65 µM (active),–,6.57 µM (active),7.37 µM (active),6.57 µM (active),–,4.65 µM (active),2.08 µM (active),–,-4.29% [at 15.8 µM] (inactive)
CCOc1cc(C(C)(C)C)ccc1C1COC(c2c(F)cccc2F)=N1 (configuration not stated),inactive,inactive,inactive,inactive,inactive,inactive,–,inactive,–,–,–
N#CCCC(Br)(C#N)CBr (configuration not stated),49 µM (active),54.9 µM (active),–,34.7 µM (active),38.9 µM (active),24.5 µM (active),–,54.9 µM (active),21.9 µM (active),–,–
CCOC(=O)c1ccccc1S(=O)(=O)NC(=O)Nc1nc(Cl)cc(OC)n1,inactive,–,–,inactive,inactive,inactive,–,54.9 µM (active),–,–,–
CCCCOP(=O)(CCCC)OCCCC,inactive,inactive,–,inactive,inactive,inactive,inactive,inactive,–,–,–
CC(=O)C(Cl)(Cl)Cl,inactive,inactive,–,inactive,–,inactive,–,inactive,–,–,–
